Screening data as filed in PubChem BioAssay.
Only some compounds are listed: those with a hit (about 2.3% of all), similar ones and a draw of the others.
CHO-K1 Ca PAM: nonselective activator or artifact in parental CHO-K1 calcium assay | ATP EC20, Fluo-8 calcium fluorescence; 0% at ATP EC20, 100% at ATP max | activation, % at 3 µM | 360,000 compounds, 0.02% hits;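 active = activation above the run cutoff, the mean activation of all test compounds plus 3 SD, cut at about 40% in these data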;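 also: peak over basal fluorescence ratio in a 140 s read after ATP addition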
CHO-K1 Ca antag: nonselective inhibitor or artifact in parental CHO-K1 cells; ATP-induced calcium, Fluo-8 fluorescence; inhibition, % at 3 µM; 360,000 compounds, 0.6% hits; AID 602250;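 active = inhibition above a per-plate cutoff, the plate's mean sample inhibition plus 3 SD, cut at about 24% in these data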;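 also: 0% = DMSO plus EC80 ATP and 100% = DMSO alone without ATP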
M1 ag parental: nonselective activator or artifact in parental CHO-K1 cells; AID 602248; Fluo-8 calcium fluorescence; scaled to maximal ATP response, vehicle zero; activation, % at 3 µM; 360,000 compounds, 0.48% hits; in the data active = activation above about 15%;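 also: untransfected CHO-K1 host cells lacking M1 receptor as counterscreen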
M1 PAM: positive allosteric modulators of human M1 muscarinic receptor; activation, % at 3 µM; 360,000 compounds, 0.088% hits; CHO-K1 hM1, Fluo-8 calcium fluorescence, ACh EC20; 0% = ACh EC20, 100% = maximal ACh; P11229; in the data active = activation above about 19%, passing the limit was not always enough
Target sequence (P11229 whole entry, looked up): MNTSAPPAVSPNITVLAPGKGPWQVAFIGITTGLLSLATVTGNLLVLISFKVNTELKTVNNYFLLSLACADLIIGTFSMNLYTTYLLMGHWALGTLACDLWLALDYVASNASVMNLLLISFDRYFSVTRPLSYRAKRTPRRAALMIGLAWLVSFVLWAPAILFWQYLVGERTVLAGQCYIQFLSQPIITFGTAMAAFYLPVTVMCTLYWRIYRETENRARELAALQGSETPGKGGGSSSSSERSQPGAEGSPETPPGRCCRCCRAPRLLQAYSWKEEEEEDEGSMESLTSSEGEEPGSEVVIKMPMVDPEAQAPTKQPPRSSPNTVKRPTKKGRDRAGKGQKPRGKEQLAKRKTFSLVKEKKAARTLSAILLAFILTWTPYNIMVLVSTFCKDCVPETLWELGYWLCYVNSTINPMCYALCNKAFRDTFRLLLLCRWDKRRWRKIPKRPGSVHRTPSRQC
M1 antag: human CHRM1 antagonism | CHO-K1 hM1, Fluo-8 calcium fluorescence, ACh EC80 antagonist | inhibition, % at 3 µM | 360,000 compounds, 1.3% hits | AID 588852;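 active = percent inhibition above its own plate's cutoff, namely the mean of that plate's compound wells plus 3 SD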;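 also: peak over basal fluorescence ratio during 140 s after agonist addition; 0% = ACh EC80 plus DMSO and 100% = DMSO alone without agonist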
M1 ag: human M1 muscarinic receptor agonism. P11229. CHO-K1 hM1, Fluo-8 calcium fluorescence, agonist mode; 0% DMSO, 100% acetylcholine EC100. activation, % at 3 µM. 360,000 compounds, 0.33% hits;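 active = activation above the run's mean compound activation plus 3 SD, cut at about 16% in these data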;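 also: peak over basal fluorescence ratio within a 140 s kinetic read after compound addition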
Numbers without * were called inactive.

`CC(C)CNC(=O)c1ccc2c(c1)C(=O)N(Cc1ccco1)C2=O` gave CHO-K1 Ca PAM 6, CHO-K1 Ca antag -16, M1 ag parental 2, M1 PAM 1, M1 antag -5 and M1 ag -1.
Screening CCCNC(=O)[C@@H]1CCCN1C(=O)C1CCN(S(=O)(=O)c2ccc(C)cc2)CC1 returned CHO-K1 Ca PAM 0, CHO-K1 Ca antag -2, M1 ag parental 0, M1 PAM 8, M1 antag -5 and M1 ag -1.
`CCN(CC)CCNC(=O)c1ccc(NC(=O)c2ccc(C(=O)c3ccccc3)cc2)cc1` gave CHO-K1 Ca PAM 22, CHO-K1 Ca antag -10, M1 ag parental 2, M1 PAM -14, M1 antag 12 and M1 ag -8.
CC1=C(C(=O)N2CCCCCC2)CC(CC(=O)NCCc2ccccn2)C(=O)N1CCC1=CCCCC1 (stereo not given) was read as CHO-K1 Ca PAM -12, CHO-K1 Ca antag -9 and M1 ag parental 0.
CC(c1ccc(O)cc1)(c1ccc(O)cc1)c1ccc(CCBr)cc1 was read as CHO-K1 Ca PAM -7, CHO-K1 Ca antag 6, M1 ag parental 18*, M1 PAM 1, M1 antag 1 and M1 ag 10.
Screening CC12CCC(=O)N1C(C(=O)Oc1cccc(F)c1)CS2 (stereo not given) returned CHO-K1 Ca PAM -8, CHO-K1 Ca antag 9, M1 ag parental 0, M1 PAM 7, M1 antag -3 and M1 ag -1.
CCCCC(=O)OCC(=O)c1cc(C)n(-c2c(C)n(C)n(-c3ccccc3)c2=O)c1C was read as CHO-K1 Ca PAM 21, CHO-K1 Ca antag -20, M1 ag parental 0, M1 PAM 0, M1 antag 1 and M1 ag -6.
For COc1cccc(N2CCN(C(=O)c3cccc(NC4=NC5CS(=O)(=O)CC5S4)c3)CC2)c1 (stereo not given) the results were CHO-K1 Ca PAM -6, CHO-K1 Ca antag 24*, M1 ag parental 5, M1 PAM -3, M1 antag -6 and M1 ag -2.
`O=C(Cc1cccc(C(F)(F)F)c1)OCN1C(=O)c2ccccc2C1=O` gave CHO-K1 Ca PAM -13, CHO-K1 Ca antag -2, M1 ag parental 0, M1 PAM 1, M1 antag -1 and M1 ag -7.
For Cc1cc(OCc2cc(C(=O)N(C)C3CCOC3)no2)cc(C)c1Cl (stereo not given) the results were CHO-K1 Ca PAM 10, CHO-K1 Ca antag 1, M1 ag parental 11, M1 PAM -3, M1 antag -10 and M1 ag -3.
`O=C(c1ccc(=O)[nH]c1)N1CCN(S(=O)(=O)c2ccc3ccccc3c2)CC1` gave CHO-K1 Ca PAM 19, CHO-K1 Ca antag -11, M1 ag parental 1, M1 PAM 1, M1 antag -1 and M1 ag -6.
`CC(=O)Nc1cccc(NS(=O)(=O)c2cc3c4c(c2)CCN4C(=O)CC3)c1` gave CHO-K1 Ca PAM -24, CHO-K1 Ca antag 6, M1 ag parental 1, M1 PAM -8, M1 antag 21 and M1 ag -2.
`CC(=O)c1ccc(OCc2cc(C(=O)N3CCCCC3c3cccnc3)no2)cc1` (stereo not given) gave CHO-K1 Ca PAM -5, CHO-K1 Ca antag -1, M1 ag parental 16*, M1 PAM -5, M1 antag 4 and M1 ag 5.
For CCOC(=O)C1=C(C)NC(C)=C(C(=O)OCC)C1c1ccncc1 the results were CHO-K1 Ca PAM 3, CHO-K1 Ca antag -10, M1 ag parental 0, M1 PAM 7, M1 antag -20 and M1 ag -3.
O=C(N/N=C/c1cccs1)c1ccc2nc[nH]c2c1 was read as CHO-K1 Ca PAM -16, CHO-K1 Ca antag 14, M1 ag parental 4, M1 PAM -11, M1 antag 35* and M1 ag 0.
For O=C(COc1ccccc1F)OCC(=O)c1ccc([N+](=O)[O-])cc1 the results were CHO-K1 Ca PAM 8, CHO-K1 Ca antag -10, M1 ag parental 0, M1 PAM 3, M1 antag 0 and M1 ag -4.
Screening CCOC(=O)C1(CCCc2ccccc2)CCN(C(=O)CSC)CC1 returned CHO-K1 Ca PAM 4, CHO-K1 Ca antag -13, M1 ag parental 2, M1 PAM 3, M1 antag -10 and M1 ag -2.
Screening CN(C)CCC=C1c2ccccc2C=Cc2ccccc21 returned CHO-K1 Ca PAM 34, CHO-K1 Ca antag -20, M1 ag parental 4, M1 PAM -25, M1 antag 98* and M1 ag -6.
Cc1ccc(N2CCN(CCc3nc4cc(NC(=O)c5ccco5)ccc4n3C)CC2)cc1 was read as CHO-K1 Ca PAM -5, CHO-K1 Ca antag 11, M1 ag parental 1, M1 PAM -22, M1 antag 25* and M1 ag -6.
For CN(CCO)C(=O)C1CCN(c2ncc(C(F)(F)F)cc2Cl)CC1 the results were CHO-K1 Ca PAM 23, CHO-K1 Ca antag -8, M1 ag parental 4, M1 PAM 0, M1 antag 4 and M1 ag -5.
For CC(C)Cc1ccc(C(C)NC(=O)c2ccc(=O)[nH]c2)cc1 (stereo not given) the results were CHO-K1 Ca PAM -8, CHO-K1 Ca antag 4, M1 ag parental 15*, M1 PAM 1, M1 antag 11 and M1 ag 12.
Screening CCC1CCCCN1C(=O)c1cc(COc2ccc3ncccc3c2)on1 (stereo not given) returned CHO-K1 Ca PAM -7, CHO-K1 Ca antag 27*, M1 ag parental 16*, M1 PAM -13, M1 antag 31 and M1 ag -1.
Screening O=C(O)c1ccc2nc(-c3ccccc3)sc2c1 returned CHO-K1 Ca PAM -17, CHO-K1 Ca antag 29*, M1 ag parental 0, M1 PAM -7, M1 antag 8 and M1 ag -1.
Screening CC1CCCCN1CC(=O)NC(c1ccccc1)c1ccccc1 (stereo not given) returned CHO-K1 Ca PAM 13, CHO-K1 Ca antag -2, M1 ag parental 0, M1 PAM -38, M1 antag 60* and M1 ag -16.
